Compound activity: PubChem BioAssay, Johns Hopkins Ion Channel Center
Only some compounds are listed: those with a hit (about 1.6% of all), similar ones and a draw of the others.
KCNQ2 pot: potentiators of rat KCNQ2 potassium channel. Potassium voltage-gated channel subfamily KQT member 2 (Rattus norvegicus), O88943. CHO-K1 KCNQ2, FluxOR thallium flux fluorescence; stronger effect = higher value. B-score at 10 µM. 310,000 tested, 0.54% active;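 active = fluorescence ratio B-score at least 3 SD of library B-scores, with initial fluorescence B-score within 3 of them, cut at about 5.3 in these data; same plate scores as AID 2156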;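 note: B-score of peak minus minimum over baseline fluorescence ratio after K+ and Tl+ stimulus; positive B-score means potentiation of KCNQ2 with more thallium influx and brighter signal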
KCNQ2 block: rat KCNQ2 potassium channel inhibitors, primary screen, cell-based, CHO-K1, FluxOR thallium flux, B-score; 20 min; stronger effect = lower value; Potassium voltage-gated channel subfamily KQT member 2 (Rattus norvegicus), O88943; B-score at 10 µM; 310,000 tested, 1.1% active; AID 2156, 2009;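 active = fluorescence ratio B-score at most minus 3 library SDs, with starting brightness B-score within 2 library SDs, cut at about -5.5 in these data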
KCNQ2 block conf: rat KCNQ2 potassium channel inhibitors, confirmation, cell-based, thallium flux. shares compounds with KCNQ2 block. KCNQ2-expressing cells, inhibition; stronger effect = lower value. activity change, negative = inhibition, % at 10 µM. 1,000 tested, 57% active
KCNQ1 spec: human KCNQ1 channel inhibition, counter-screen for KCNQ2 inhibitor project, cell-based, FluxOR thallium flux; shares compounds with KCNQ2 block; KCNQ1-expressing cells, FluxOR thallium flux fluorescence; stronger effect = lower value; activity change, negative = inhibition, % at 10 µM; 1,000 tested, 15% active;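 active = activity change at least 3 SD of negative controls below their mean in both duplicate wells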;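 note: CHO cells stably transfected with KCNQ1 and depolarized by potassium stimulus; peak minus minimum fluorescence over baseline after thallium addition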
Target sequence (P51787 whole entry, looked up): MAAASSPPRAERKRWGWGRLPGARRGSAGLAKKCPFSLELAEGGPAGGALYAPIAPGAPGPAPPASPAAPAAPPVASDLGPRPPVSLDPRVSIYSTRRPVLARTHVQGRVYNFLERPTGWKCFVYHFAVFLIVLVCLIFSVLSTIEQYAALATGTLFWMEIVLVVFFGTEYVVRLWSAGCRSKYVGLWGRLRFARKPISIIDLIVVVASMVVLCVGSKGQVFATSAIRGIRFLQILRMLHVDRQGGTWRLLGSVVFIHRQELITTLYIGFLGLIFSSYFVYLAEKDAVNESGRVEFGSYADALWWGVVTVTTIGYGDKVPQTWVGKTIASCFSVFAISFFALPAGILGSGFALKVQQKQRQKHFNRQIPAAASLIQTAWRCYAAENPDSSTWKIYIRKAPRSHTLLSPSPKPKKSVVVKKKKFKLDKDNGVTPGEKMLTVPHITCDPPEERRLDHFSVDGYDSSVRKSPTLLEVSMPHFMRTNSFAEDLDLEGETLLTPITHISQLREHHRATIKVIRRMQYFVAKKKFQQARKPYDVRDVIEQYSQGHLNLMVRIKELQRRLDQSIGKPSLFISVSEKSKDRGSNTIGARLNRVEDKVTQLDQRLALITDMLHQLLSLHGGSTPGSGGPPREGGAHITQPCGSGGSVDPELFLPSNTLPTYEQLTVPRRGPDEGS
CHO parental ctr: thallium flux change in parental CHO cells, counter-screen for KCNQ2 inhibitor project. activity change, % at 10 µM. shares compounds with KCNQ2 block. 1,000 tested, 14% active. stronger effect = lower value
KCNQ2 inh confirm: rat KCNQ2 channel inhibitors, confirmation, cell-based, automated patch clamp, single concentration; shares compounds with KCNQ2 block; KCNQ2-expressing cells, automated patch clamp current; calls only at 10 µM; 550 tested, 49% active
Hits are given with their value; . = inactive; / = no result shown; + = active, no number. Unless noted, the rule behind the calls is not given here.

SMILES | KCNQ2 pot | KCNQ2 block | KCNQ2 block conf | KCNQ1 spec | CHO parental ctr | others
COC(=O)c1sccc1NC(=O)Nc1ccccc1Cl | . | . | / | / | /
O=[N+]([O-])c1ccc(C2CCCC/C2=N/OCc2ccccc2F)c([N+](=O)[O-])c1 (configuration not stated) | . | -10 | -36% | . | . | KCNQ2 inh confirm=.
Cc1csc2nc(CNC(=O)C3CCCCC3)cn12 | . | -8.79 | . | . | .
CCOc1ccccc1NC(=O)CNS(=O)(=O)c1ccc2nc(C)sc2c1 | . | . | / | / | /
O=C(CN1CCCCCC1)Nc1ccccc1[N+](=O)[O-] | / | . | / | / | /
CC1=CC(C)(C)N(C(=O)CCl)c2cc(C)ccc21 | / | . | / | / | /
Cc1cc(C(=O)NC2CCCc3c2cnn3-c2cccc(C)c2C)n(C)n1 (configuration not stated) | / | . | / | / | /
Cc1ccc(-n2nnnc2SCC(=O)c2cc(C)n(-c3cc(C)on3)c2C)c(C)c1 | . | -7.5 | . | . | .
CCOc1cc2c3c(c1)C(C)=CC(C)(C)N3C(=O)C2=O | . | . | / | / | /
CCOc1cc(CNCC(C)C)c(Cl)cc1OCC(=O)Nc1ccccc1 | . | . | / | / | /
O=C(NC(=S)Nc1cccnc1)c1cc2ccccc2o1 | 8.09 | . | / | / | /
O=C(O)c1cnc(-c2ccccc2)nc1Oc1ccc(Cl)cc1 | . | -7.5 | -20% | . | . | KCNQ2 inh confirm=+
O=C1CC(N2CCN(C3CC(=O)N(CCc4ccccc4)C3=O)CC2)C(=O)N1CCc1ccccc1 (configuration not stated) | . | . | / | / | /
CCN(CC(=O)NCc1ccc(Cl)cc1)C(=O)CN1C(=O)NC(CC)(c2ccccc2)C1=O (configuration not stated) | / | . | / | / | /
CSCCC(NS(=O)(=O)c1cccc(C(F)(F)F)c1)C(=O)Nc1ccccc1N1CCCC1 (configuration not stated) | / | . | / | / | /
COc1ccc(CCNC(=O)CCc2ccc(S(=O)(=O)NC(C)C)cc2)cc1 | . | . | / | / | /
N/C(=N\OC(=O)COc1ccc(Br)cc1)c1ccncc1 | . | . | / | / | /
COc1ccc(CNC(=S)Nc2ccccc2-c2ccccc2)cc1 | . | -7.6 | -32% | . | . | KCNQ2 inh confirm=+
CC(C)(C)c1nc(SCC(=O)NCc2ccco2)c2ccccc2n1 | . | . | / | / | /
Clc1ccccc1C(c1ccccc1)(c1ccccc1)n1ccnc1 | . | -7.58 | -36.0% | -30.5% | -24.0% | KCNQ2 inh confirm=.
O=C(O)CCC(=O)NNc1nc(-c2ccccc2)c2cc(Cl)ccc2n1 | / | . | / | / | /
Cc1ccccc1-c1nnc(SCc2ccc(F)cc2)o1 | . | -9.1 | . | . | .
Cc1onc(-c2ccccc2)c1C(=O)N1CC(C)OC(C)C1 (configuration not stated) | / | . | / | / | /
COC(=O)c1ccc(CNC(=O)C2CCC(=O)N(C3CCCCCC3)C2)cc1 (configuration not stated) | / | . | / | / | /
CCn1cnc2cc(NCc3nc4ccccc4n3C)ccc21 | / | . | / | / | /
SMILES | KCNQ2 pot | KCNQ2 block | KCNQ2 block conf | KCNQ1 spec | CHO parental ctr | others
CN(Cc1ccccc1)C(NC(=O)c1ccco1)C(Cl)(Cl)Cl (configuration not stated) | . | . | / | / | /
C=CCn1c(/N=C/c2ccc(N(C)C)cc2)nc2ccccc21 | . | -7.3 | . | . | .
O=C(c1ccccc1)c1nc2ccccc2n(CCCn2c(=O)c(C(=O)c3ccccc3)nc3ccccc32)c1=O | . | -9 | . | . | .
CC(=O)Sc1nc(-c2ccccc2)[nH]c1S(=O)(=O)c1ccc(C)cc1 | . | -11 | / | / | /
Cc1ccc(NC(=O)CN2CCC(NC(=O)Cc3ccccc3)CC2)c(C)c1 | / | . | / | / | /
Cc1cc(C)n2c(=O)c3ccc(Cl)cc3nc2c1C#N | / | . | / | / | /
O=C(O)Cc1sc(NC2CCCCC2)nc1-c1ccc(Cl)cc1 | / | . | / | / | /
COc1ccccc1NC(=O)N(Cc1ccccc1)c1ccccn1 | / | . | / | / | /
CCOC(=O)N1C(=O)C2(CCCCC2)N(c2ccccc2Cl)C1=S | / | . | / | / | /
Cn1c(-c2ccccc2)cc(=O)c2ccccc21 | / | . | / | / | /
COCCCNC(=S)NC(=O)c1ccc(C)cc1 | / | . | / | / | /
CCOC(=O)c1cc(-c2ccccc2)nc2ccc(C)cc12 | / | . | / | / | /
Cc1cccc(NS(=O)(=O)c2ccc3c(c2)NC(=O)CO3)c1C | / | . | / | / | /
COc1ccc(Cl)cc1NC(=O)C(C)N(C)Cc1ccc(C(F)(F)F)cc1 (configuration not stated) | . | -6.8 | -45% | -52% | -39% | KCNQ2 inh confirm=.
COc1cccc(-c2nc(-c3ccc4c(c3)-c3ccccc3S4(=O)=O)c(-c3ccccc3)[nH]2)c1OC | . | -8.9 | -26% | . | . | KCNQ2 inh confirm=.
Cc1c(/C=N/NC(=O)c2cccs2)c2ccccc2n1Cc1ccccc1Cl | / | . | / | / | /
N#Cc1nc(COc2ccc(Cl)cc2)oc1N1CCN(Cc2ccccc2)CC1 | . | -6.9 | -24% | . | . | KCNQ2 inh confirm=.
Cc1c(Cl)ccc2c(C(=O)NCCN3CCCCC3)cc(-c3ccccn3)nc12 | / | . | / | / | /
CCCCOc1ccc(C(=O)N2CCNC(=O)C2)cc1 | / | . | / | / | /
CC(C)CC(C(=O)NC(C)(C)C)N(Cc1ccccc1Cl)C(=O)c1snc(C(N)=O)c1N (configuration not stated) | / | . | / | / | /
CC1Oc2ccccc2N(CC(=O)N(Cc2ccccc2)Cc2ccccn2)C1=O (configuration not stated) | . | -7.22 | -15.5% | . | . | KCNQ2 inh confirm=+
CC(NS(=O)(=O)c1ccccc1)C(=O)Nc1ccc2c(c1)OCCO2 (configuration not stated) | / | . | / | / | /
Brc1cccc(/C=N/Nc2nc(N3CCCCC3)nc(N3CCCCC3)n2)c1 | . | -6.89 | -19.0% | . | . | KCNQ2 inh confirm=.
COc1ccc(CCN(Cc2cc3cc(C)cc(C)c3nc2Cl)C(=O)C2CC2)cc1 | . | -8.6 | -32% | . | . | KCNQ2 inh confirm=.
COc1ccccc1NC(=O)c1cc(C)oc1C | / | . | / | / | /
SMILES | KCNQ2 pot | KCNQ2 block | KCNQ2 block conf | KCNQ1 spec | CHO parental ctr | others
CN(C(=O)CCN1C(=O)S/C(=C\c2ccccc2)C1=O)C1CCS(=O)(=O)C1 (configuration not stated) | . | . | / | / | /
Cc1ccc(/C=C2/C(=O)ON=C2c2ccccc2)o1 | . | -9 | -24% | . | . | KCNQ2 inh confirm=.
CN(C)S(=O)(=O)c1ccc(N2CCCC2)c(C(=O)NNC(=O)COc2ccccc2F)c1 | . | -8.3 | -22% | . | . | KCNQ2 inh confirm=+
C[C@@H]1CN(Cc2cn(C)nc2-c2cccc(Cl)c2)C[C@H](C)O1 | / | . | / | / | /
CSc1nc(-c2cccs2)c(C#N)c(=O)[nH]1 | . | . | / | / | /
C=CCOc1ccc(/C=C/C(=O)OCC(=O)NCC(=O)Nc2c(C)cc(C)cc2C)cc1 | / | . | / | / | /
